Assay outcomes: PubChem, Broad Institute
Hits are enriched below; roughly 1.1% of the tested compounds scored in any of these assays.
FadD28 binding: M. tuberculosis FadD28 bisubstrate binding inhibition; FadD28 bisubstrate probe binding, fluorescence polarization; inhibition, % at 12.5 µM; actives 0.22% (n = 360,000); in the data active means inhibition above about 8.5%, passing the limit was not always enough; inconclusive means no clear call, values can overlap the other calls
PrP UTR inh: suppresses PrP 5' UTR mRNA reporter expression; actives 0.35% (n = 340,000); AID 488862; cell-based PrP 5' UTR mRNA reporter, plate reader; inhibition, % (test concentration not listed); in the data active means inhibition above about 52%; further: 0 = median of the neutral control wells
PfHsp40 yeast: rescue of PfHsp40-mediated yeast toxicity; S. cerevisiae expressing PfHsp40, growth rescue, ATP luminescence; growth rescue, % at 12.5 µM; actives 0.68% (n = 340,000); in the data active means growth rescue above about 28%, passing the limit was not always enough; inconclusive means no clear call, values can overlap the other calls;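 further: yeast W303a lacking pdr1 and pdr3 grown in galactose medium; growth measured after three days at 30 °C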
BioA inh: BioA (M. tuberculosis) enzyme inhibition; actives 0.096% (n = 360,000); purified M. tuberculosis BioA enzyme, plate reader; inhibition, % at 9.99 µM; in the data active means inhibition above about 40%; inconclusive means no clear call, values can overlap the other calls
Y pestis TopoI: blocks Yersinia pestis topoisomerase I activity; Y. pestis Topo-I cleavage product accumulation, plate reader; activity, % at 10 µM; actives 0.064% (n = 360,000); in the data active means activity above about 50%, passing the limit was not always enough; inconclusive means no clear call, values can overlap the other calls
PrP 5UTR single: prion 5' UTR mRNA inhibition, cherry-pick retest. inhibition, % at 2.5 µM. cell-based prion protein 5' UTR reporter, plate reader. actives 48% (n = 1,100). shares compounds with PrP UTR inh. AID 504592; in the data active means inhibition above about 54%; inconclusive means no clear call, values can overlap the other calls
Starred values were filed as active, the others as inactive; ? = inconclusive; nt = no result given.

SMILES	FadD28 binding	PrP UTR inh	PfHsp40 yeast	BioA inh	Y pestis TopoI	PrP 5UTR single
COc1ccc(-c2cc(-c3cccs3)c(C#N)c(SCC(=O)NCc3ccco3)n2)cc1	-6.8	67.9*	-0.7	0.0	5.4	86.5*
COc1c(C)cc(C(=O)C2CCCN(C(=O)c3cccc(-n4cccn4)c3)C2)cc1C (configuration not stated)	-5.9	-12.0	2.1	4.0	22.7	nt
C[C@@H]1CN([C@H](C)CO)C(=O)c2cc(C#Cc3ccncc3)cnc2O[C@H]1CN(C)CC1CCCC1	nt	nt	nt	-2.2	nt	nt
C[C@H](CO)N1C[C@H](C)[C@H](CN(C)C(=O)Cc2ccccc2)OCCCC[C@H](C)Oc2ccc(NC(=O)Nc3ccccc3)cc2C1=O	nt	nt	nt	-1.1	nt	nt
O=C(Nc1ccc(F)cc1)N1CCCCN2[C@H](CO)[C@@H](c3ccc(-c4ccccc4F)cc3)[C@H]2C1	nt	nt	nt	-3.6	nt	nt
CCN(CC)C(=O)CSc1nc2ccccc2c(=O)n1CCC(=O)N1CCN(c2ccccc2)CC1	-4.0	56.2*	-1.5	nt	0.5	0.5
Cc1ccsc1/C=N/Nc1cccc(C(=O)O)c1	-0.9	72.3*	1.9	nt	3.2	67.7*
Cc1ccc([N+](=O)[O-])cc1NC(=S)NC(=O)c1cccnc1	-2.5	-2.6	-2.4	nt	-4.4	nt
Cc1noc(C)c1NC(=O)N(C)C[C@H]1Oc2ccc(NC(=O)CCCCCC(=O)Nc3ccccc3N)cc2CC(=O)N([C@H](C)CO)C[C@H]1C	nt	nt	nt	0.6	nt	nt
CCCC(=O)NC(c1ccc(Cl)cc1Cl)c1ccc2cccnc2c1O (configuration not stated)	-1.2	36.9	-2.4	-0.3	12.1	nt
Cc1noc(C)c1NC(=O)N(C)C[C@H]1OCCCC[C@H](C)Oc2ccc(NS(=O)(=O)c3c(C)noc3C)cc2C(=O)N([C@@H](C)CO)C[C@H]1C	nt	nt	nt	-1.4	nt	nt
CN1CCN(c2ccc([N+](=O)[O-])c3no[n+]([O-])c23)CC1	0.8	79.2*	5.4	-32.8	-8.1	85.9*
CO[C@H]1CN(C)C(=O)c2ccc(NC(C)=O)cc2OC[C@@H](C)N(C(=O)c2ccccc2F)C[C@H]1C	nt	nt	nt	5.5	nt	nt
COC(=O)[C@@H]1[C@@H](CO)[C@@H]2Cn3c(ccc(-c4ccncc4)c3=O)[C@@H]2N1CC1CCCCC1	nt	nt	nt	2.2	nt	nt
CCOC(=O)CC/C(C)=N\N=C1\SC(CC(=O)O)C(=O)N1c1ccccc1 (configuration not stated)	-1.6	84.9*	2.0	nt	0.4	-18.3
CO[C@H]1CC[C@H]2CCOc3ccc(C#N)cc3C(=O)N(C)C[C@H](C)C(=O)N(C)C[C@H]1O2	nt	nt	nt	-1.1	nt	nt
O=C([C@H]1[C@H](CO)[C@H]2Cn3c(cccc3=O)[C@H]2N1CC1CCCC1)N1CCOCC1	nt	nt	nt	-0.8	nt	nt
Cn1cccc1/C=C(/C#N)c1ccc(F)cc1	-0.3	80.0*	0.5	3.1	-1.9	-19.9
COc1ccc(Oc2nccc(-c3ccc(F)cc3)c2C#N)cc1	-2.7	76.4*	0.6	0.2	4.8	-47.2
COc1ccc(-c2nsc3c(N4CCCCC4)ncnc23)cc1	-0.1	72.2*	-0.3	nt	-2.5	70.0*
Cc1csc(NC(=O)CCc2c(C)nc3cc(-c4ccc(Cl)cc4)nn3c2C)n1	-4.2	50.3*	4.6	1.0	9.4	59.2*
CC(C)NC(=O)Nc1ccc2c(c1)C(=O)N([C@H](C)CO)C[C@H](C)[C@H](CN(C)C(=O)Nc1ccc(F)cc1)OCCCC[C@H](C)O2	nt	nt	nt	0.8	nt	nt
O=C(Nc1ccccc1)c1cn2ccccc2n1	-2.1	30.9	-2.0	-1.1	-0.8	nt
CCN(CC)c1ccc(-c2nn3c(-c4n[nH]c5c4CCC5)nnc3s2)cc1	-0.2	74.3*	0.4	-1.4	-2.7	84.2*
CC(C)Nc1nnc(SCC(=O)c2c(N)n(Cc3ccccc3)c(=O)n(C)c2=O)s1	0.6	59.9*	-0.5	nt	15.4	-6.8
SMILES	FadD28 binding	PrP UTR inh	PfHsp40 yeast	BioA inh	Y pestis TopoI	PrP 5UTR single
Nc1ncnc(Oc2cccc3cccnc23)c1[N+](=O)[O-]	-0.8	67.4*	-0.1	nt	1.6	31.9
O=C(O)/C=C/c1ccc([N+](=O)[O-])o1	-0.3	-27.2	0.0	nt	8.1	nt
Cc1nc(SCC(=O)Nc2nc3ccccc3s2)c(C#N)c(C)c1C	-3.0	92.8*	1.0	nt	3.1	93.0*
O=C(C[C@@H]1C[C@@H]2c3cc(NS(=O)(=O)c4ccccc4)ccc3O[C@@H]2[C@@H](CO)O1)N1CCCCC1	nt	nt	nt	1.7	nt	nt
CC(C)(O)/C=C/C(=O)C(C)(O)C1C(O)CC2(C)C3CC=C4C(C=C(O)C(=O)C4(C)C)C3(C)C(=O)CC12C (configuration not stated)	-2.8	70.0*	-1.9	nt	-6.4	90.4*
COc1ccc(/C=N/NC(=O)c2cc3c(OC)ccc(OC)c3[nH]2)cc1O	7.2	60.0*	0.8	nt	-32.2	78.2*
COc1ccc(-c2ccc(=O)n(Cc3cc(=O)n4ccccc4n3)n2)cc1	-1.6	66.2*	-2.2	-0.1	7.2	9.0
Cc1noc(C)c1S(=O)(=O)Nc1cccc2c1O[C@@H](CN(C)CC1CCCCC1)[C@@H](C)CN([C@@H](C)CO)C2=O	nt	nt	nt	-2.1	nt	nt
Cc1c(N(C)CS(=O)(=O)O)c(=O)n(-c2ccccc2)n1C	-2.6	57.8*	-1.4	0.3	-1.5	-25.6
COc1ccc(S(=O)(=O)Nc2ccc3c(c2)C(=O)N([C@H](C)CO)C[C@@H](C)[C@@H](CN(C)C(=O)Nc2c(C)noc2C)O3)cc1	nt	nt	nt	0.3	nt	nt
CC(C)NC(=O)Nc1ccc2c(c1)CC(=O)N([C@@H](C)CO)C[C@H](C)[C@@H](CN(C)S(=O)(=O)c1ccccc1)O2	nt	nt	nt	-2.3	nt	nt
COc1ccc(NC2Oc3cc4c(cc3C(c3cc(OC)c(OC)c(OC)c3)C2C)OCO4)cc1 (configuration not stated)	-0.3	60.9*	-0.7	nt	-5.4	35.9
O=C(COC(=O)C1CCN(c2ccc(C(F)(F)F)cn2)CC1)c1ccc(Cl)cc1	-4.0	-19.1	5.1	nt	29.9	nt
Cc1cc(C)c(S(=O)(=O)Nc2ccc3c4c(cccc24)CC3)c(C)c1	-1.5	75.5*	1.8	-1.0	-7.0	89.1*
CC1=C([N+](=O)[O-])C(c2cccc(Br)c2)C2=C(N1)c1ccccc1C2=O (configuration not stated)	-1.7	54.1*	-0.7	-0.4	-27.2	71.1*
O=C(NCCC1CCCC1)C1CCC(=O)N(CCCN2CCCC2=O)C1 (configuration not stated)	-0.6	-13.0	0.0	-0.5	7.0	nt
C[C@@H]1CN([C@@H](C)CO)C(=O)c2cc(C#CC3CCCC3)cnc2O[C@H]1CN(C)S(=O)(=O)c1cccc(F)c1	nt	nt	nt	1.5	nt	nt
CCCOc1cccc(C2C(C(=O)c3cc4ccccc4o3)=C(O)C(=O)N2c2cc(C)on2)c1 (configuration not stated)	-1.9	-20.2	-1.0	-1.3	2.7	nt
C[C@H](CO)N1C[C@H](C)[C@H](CN(C)C(=O)Nc2ccccc2)OCCCC[C@H](C)Oc2ccc(NC(=O)c3ccccc3)cc2C1=O	nt	nt	nt	-0.3	nt	nt
O=[N+]([O-])c1cc(CN2CCCC2)c2cccnc2c1O	0.0	-10.7	11.5	nt	4.5	nt
COC(=O)c1cn(-c2ccccc2)nc1-c1ccc(OC)cc1	1.3	-7.3	-1.3	nt	1.7	nt
